Mtb hypoxia rep: inhibitors of hypoxia-regulated fluorescent reporter in Mycobacterium tuberculosis | M. tuberculosis hypoxia-regulated fluorescent reporter, fluorescence | fluorescence inhibition, % (concentration not given with the values) | 300,000 tested, 0.1% active | AID 1159583; in the data active = fluorescence inhibition mostly above about 23%, no sharp cut-off; inactive = mostly below about 17%
Yp Topo-I inh: inhibitors of Yersinia pestis topoisomerase I; Y. pestis Topo-I cleavage product accumulation, plate reader; activity, % at 10 µM; 360,000 tested, 0.064% active; AID 504884; in the data active = activity above about 50%, passing the limit was not always enough
PrPC TRFRET: reduces human prion protein on the cell surface; cell surface PrPC, TR-FRET read-out; inhibition, % at 13.8 µM; 370,000 tested, 0.43% active; AID 720596; in the data active = inhibition above about 24%
FBA Mtb inh: Mtb fructose-bisphosphate aldolase inhibition | P9WQA3 | purified M. tuberculosis FBA, fluorescence read-out | inhibition, % at 1 µM | 360,000 tested, 2.3% active | AID 588726
Target sequence (P9WQA3 whole entry, looked up): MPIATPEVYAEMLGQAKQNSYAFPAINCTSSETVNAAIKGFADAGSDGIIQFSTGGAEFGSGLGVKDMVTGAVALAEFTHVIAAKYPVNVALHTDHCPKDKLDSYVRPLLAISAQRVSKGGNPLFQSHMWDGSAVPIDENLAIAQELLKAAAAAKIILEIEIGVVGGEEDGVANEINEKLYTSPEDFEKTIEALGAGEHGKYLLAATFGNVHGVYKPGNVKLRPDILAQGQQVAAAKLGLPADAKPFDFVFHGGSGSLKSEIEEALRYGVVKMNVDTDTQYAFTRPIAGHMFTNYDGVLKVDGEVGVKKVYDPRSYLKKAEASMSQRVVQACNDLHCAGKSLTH
GDH-TPI counter-1: counter-screen for M. tuberculosis FBA inhibitors: GDH-TPI coupled enzymes; GDH-TPI coupled enzyme counterscreen, NADH absorbance; inhibition, % at 4.8 µM; 360,000 tested, 1.2% active; in the data active = inhibition above about 30%
PrP 5UTR inh: inhibition of PrP 5' UTR reporter expression; cell-based PrP 5' UTR mRNA reporter, plate reader; inhibition, % (test concentration not listed); 340,000 tested, 0.35% active; AID 488862; in the data active = inhibition above about 52%
Mtb FBA confirm: confirmation of M. tuberculosis fructose-bisphosphate aldolase inhibitors; 5,600 tested, 78% active; inhibition, % at 1 µM; AID 651616; purified M. tuberculosis FBA, fluorescence read-out; shares compounds with FBA Mtb inh
GDH-TPI counter-2: counter-screen for M. tuberculosis FBA inhibitors: GDH-TPI coupled enzyme inhibition; GDH-TPI coupled enzyme counterscreen, fluorescence; inhibition, % at 1 µM; AID 652141; 5,600 tested, 81% active; shares compounds with FBA Mtb inh; in the data active = inhibition above about 10%
GDH-TPI dose: GDH-TPI dose response counter-screen for Mtb FBA. shares compounds with FBA Mtb inh. GDH-TPI coupled enzyme assay, fluorescence, artifact counterscreen. IC50, µM. 170 tested, 79% active. AID 652145; call rule not given here
Numbers stand for hits; n = inactive; x = no result shown; + = active, no number; ! = repeats disagree. An excerpt weighted towards active compounds, which were near 3.8% of everything screened. Cut-off read from the data, not from the text of the source, unless noted: active = inhibition above about 27%; inactive = the rest.

SMILES	Mtb hypoxia rep	Yp Topo-I inh	PrPC TRFRET	FBA Mtb inh	GDH-TPI counter-1	PrP 5UTR inh	Mtb FBA confirm	GDH-TPI counter-2	others
Cc1ccc(S(=O)(=O)Oc2cccc(C=Nn3cnnc3)c2)cc1	n	x	x	x	x	x	x	x
CCOc1ccc2oc(C(=O)OCC(=O)N3C(C)CCCC3C)c(C)c2c1 (stereo unspecified)	25	n	n	48	n	n	91	87
O=C(O)c1ccccc1C=NNc1nc(N2CCCCC2)nc(N2CCCCC2)n1	n	x	x	x	x	x	x	x
Cc1ccc(C2NC(=O)c3c(sc4c3CCN(C)C4)N2)s1 (stereo unspecified)	n	n	n	45	n	n	69	71
CC1(C(=O)NCc2ccccc2)Cc2c(-c3ccc4c(c3)OCO4)ccnc2O1 (stereo unspecified)	x	n	n	69	n	x	109	105
Cc1c(N2C(=O)CSC2c2ccccc2)c(=O)n(-c2ccccc2)n1C (stereo unspecified)	n	n	n	n	n	n	x	x
O=S(=O)(N=C(c1ccccc1F)N1CCCCC1)c1ccccc1	n	x	x	x	x	x	x	x
COC(=O)[C@@]12CCCN1C(c1ccc(SC3CCCCC3)cc1)C1C(=O)N(C)C(=O)C12 (stereo partly specified)	n	x	x	x	x	x	x	x
COc1cc(OC)cc(C(=O)Nc2ccc(-c3nc4ccccc4o3)cc2)c1	x	n	n	n	n	n	x	x
Cc1ccc(NC(=O)Nc2cccc(Cl)c2)c(C(=O)O)c1	n	n	n	94	n	n	104	78
COc1cc(-c2nc3ccc(C)cn3c2NCc2ccccc2)ccc1-c1cccc(Cl)c1	n	n	n	39.5	n	n	n	n
COC(=O)C1=C(c2cc3ccccc3o2)CC2CCC1N2C(=O)NCc1ccc(C(F)(F)F)cc1 (stereo unspecified)	n	x	x	x	x	x	x	x
C/C(=N/Nc1ccc(C)cc1)C1(C)N(O)C(C)(C)C(c2ccco2)=[N+]1[O-] (stereo unspecified)	x	n	n	33	n	n	74	58
CCCCCC(=O)Nc1cccc(C2=NOC3(C2)CC(C(N)=O)N(C(=O)CC(c2ccccc2)c2ccccc2)C3)c1 (stereo unspecified)	n	x	x	x	x	x	x	x
COCCCNc1nc2cc(OC)c(OC)cc2c2nc(-c3ccccc3)nn12	n	n	n	n	n	n	x	x
CCN(CC)S(=O)(=O)c1ccc(-c2cn3ccccc3n2)cc1	x	n	n	86.2	n	x	158.1	112.7
Cc1nn(-c2ccc([N+](=O)[O-])cc2)c2c1C(c1ccc(OC(F)F)cc1)N1C(=N2)C(=O)Nc2ccccc21 (stereo unspecified)	x	n	n	n	n	n	x	x
C#CCOCCOCCOCCNc1nc(N2CCN(C(=O)C(Cc3ccc(O)cc3)n3cc(C(N)CC(C)C)nn3)CC2)nc(N2CCN(C(=O)C(CCC(=O)O)n3cc(C(N)C(C)CC)nn3)CC2)n1 (stereo unspecified)	n	x	x	x	x	x	x	x
COc1ccc2nc3oc(C(=O)N4CCC(C(N)=O)CC4)cc3cc2c1	x	n	n	98	n	n	+	154
COc1ccc(C2Nc3ccccc3C(=O)N2c2ccc(C)cc2)cc1COc1ccccn1 (stereo unspecified)	n	n	n	34	n	n	+	+
CCCCCCCCC=CCCCCCCCC(=O)NCCO	n	x	x	x	x	x	x	x
COc1ccc(C=NNC(=S)Nc2ccccc2)cc1	n	x	x	x	x	x	x	x
CCN(CC)CCCNc1cc2n(c(=O)n1)CCc1cc(OC)c(OC)cc1-2	n	n	n	41	n	n	n	n
CCCNC(=O)c1c(N)n(-c2cc(OC)cc(OC)c2)c2nc3ccccc3nc12	n	n	n	n	n	n	x	x
O=C(CCS(=O)(=O)c1ccc(Br)cc1)N1CCN(c2ccccc2)CC1	x	n	n	73	n	n	69	62
SMILES	Mtb hypoxia rep	Yp Topo-I inh	PrPC TRFRET	FBA Mtb inh	GDH-TPI counter-1	PrP 5UTR inh	Mtb FBA confirm	GDH-TPI counter-2	others
CCCC=C(CCC)C(NS(=O)(=O)c1cccc2cccnc12)c1ccc(C(=O)OC)cc1 (stereo unspecified)	n	x	x	x	x	x	x	x
CCOc1ccc2nc(C)cc(C(=O)O)c2c1	n	n	n	87	n	n	74	51
Cc1c(NC(=S)NN=Cc2ccc([N+](=O)[O-])cc2O)c(=O)n(-c2ccccc2)n1C	n	x	x	x	x	x	x	x
COc1ccc(S(=O)(=O)NCCc2cn3nc(C)c(C)nc3n2)cc1F	n	n	n	61	n	n	+	149
C=CCOc1c(CNc2cccc(C(=O)O)c2)cccc1OC	x	n	n	29	n	n	39	53
Nc1ccc(C#Cc2c(-c3ccsc3)oc3ccc(N4CCOCC4)cc23)cc1	n	n	n	41	n	n	102	75
COC(=O)C1=C(c2cccc(C#N)c2)CC2CCC1N2C(=O)NC1CC1 (stereo unspecified)	n	x	x	x	x	x	x	x
Cc1ccc2nc(-c3ccc(-c4cccc(Cl)c4)cc3)c(NCc3ccccc3)n2c1	n	n	n	29.1	36.2	n	n	n	GDH-TPI dose=1.55
COc1ccc(-c2nc3ccccn3c2NC2CCCCC2)cc1SC1CCCCC1	n	n	n	44	n	n	132	115
COC(=O)/C=C1\S/C(=N/N=Cc2ccc(Cl)cc2)NC1=O	n	x	x	x	x	x	x	x
O=C(O)c1cc(-c2ccccc2)nc2ccccc12	n	n	n	n	n	n	x	x
COc1ccc(NC(=O)Nc2cccc3c2OC(CN(C)C(=O)NC2CCCCC2)C(C)CN(C(C)CO)C3=O)cc1 (stereo unspecified)	n	x	x	x	x	x	x	x
COC(=O)c1sccc1-c1ccc(C=NOC(=O)c2cccs2)o1	n	x	x	x	x	x	x	x
CCOC(=O)C1C2COc3ccc(Br)cc3C2N2C(=O)c3ccc(Cl)cc3NC(=O)[C@@]12C (stereo partly specified)	n	x	x	x	x	x	x	x
CCOC(=O)c1sc2nc(N3CCOCC3)c3c(c2c1N)CC(C)(C)N(C)C3	n	n	n	59	n	n	n	n
O=C(OC1C(Cc2ccccc2)NS(=O)(=O)C2CC3C=C[C@]12O3)c1ccc([N+](=O)[O-])cc1 (stereo partly specified)	n	x	x	x	x	x	x	x
COc1ccc2sc(-c3ccc(SC)cc3)c(C#CC(C)(C)O)c2c1	x	n	n	30	39	n	n	n
CC(C(O)c1ccccc1)N(C)C(=O)CN (stereo unspecified)	n	x	x	x	x	x	x	x
CCN1CCCC1CNC(=O)c1cc2c(-c3cccc(OC)c3)nn(C)c2s1 (stereo unspecified)	x	n	n	36	n	n	100	59
CC(=NNC(=O)CNC(=O)C(c1ccccc1)c1ccccc1)c1ccccc1	n	x	x	x	x	x	x	x
COc1cccc(C=c2sc(=CC(=O)c3ccc(C)cc3)[nH]c2=O)c1OC	n	x	x	x	x	x	x	x
N#CCC(=O)N/N=C/c1ccc(N2N=C(c3ccccc3)CC2c2ccccc2)cc1 (stereo unspecified)	x	n	n	85	n	n	n	n	GDH-TPI dose=0.28
COc1ccc2cc(C#N)c(NC(C)C)nc2c1	x	n	n	55	n	n	n	n
COC(=O)C1=C(C(=O)OC)C2N(C)c3ccccc3[C@@]23CC(C(=O)OC)N(C(=O)COCc2ccccc2)C3=N1 (stereo partly specified)	n	x	x	x	x	x	x	x
O=C(CCl)Nc1ncc(S(=O)(=O)c2ccc([N+](=O)[O-])cc2)s1	n	n	n	n	n	n	x	x

Screening results from PubChem.
